Hits are enriched below; roughly 4.5% of the tested compounds scored in any of these assays.
DAX1 inh-1: inhibitors of human orphan nuclear receptor DAX1 (NR0B1); P51843; HEK293 Gal4-DAX1 luciferase reporter, luminescence; inhibition, % at 6.75 µM; 340,000 compounds, 0.99% hits;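 active = inhibition above the mean over all tested compounds plus 3 SD, cut at about 4.2% in these data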;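 also: 0% = DAX1-transfected cells with DMSO and 100% = empty-vector control cells with DMSO; inhibition shows as a rise in luminescence from relieved DAX1 repression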
Target sequence (P51843 207-470 limits assumed): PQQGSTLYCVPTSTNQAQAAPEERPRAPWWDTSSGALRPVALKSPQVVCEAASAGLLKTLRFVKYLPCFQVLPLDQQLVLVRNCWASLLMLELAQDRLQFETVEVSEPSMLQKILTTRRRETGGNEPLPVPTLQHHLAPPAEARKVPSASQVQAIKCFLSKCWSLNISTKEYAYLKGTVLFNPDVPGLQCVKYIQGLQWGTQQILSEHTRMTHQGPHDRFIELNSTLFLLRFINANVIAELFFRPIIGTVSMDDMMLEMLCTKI
hcDAF12 agonist: activators of H. contortus DAF-12 nuclear receptor; 370,000 compounds, 1.4% hits; activation, % at 6.8 µM; HEK293 hcDAF-12 lit1-tk-luc reporter, luminescence; 0% DMSO, 100% Δ7-dafachronic acid;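 active = activation above the mean of all tested compounds plus 3 SD, cut at about 5.5% in these data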;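 also: 100% = response to 3 µM Δ7-dafachronic acid high control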
FXN GAA850 act: activators of GAA850 frataxin (FXN) promoter; activation, % at 6 µM; HEK293 lucGAA850 FXN promoter luciferase reporter, 24 h; percent of 10 µM SAHA response; 360,000 compounds, 0.56% hits;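 active = activation above the average of all compounds screened plus 3 SD, cutoff fixed separately per campaign, cut at about 7.5% in these data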;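 also: 0% = DMSO wells and 100% = 10 µM SAHA wells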
hgDAF12 agonist: activates the H. glycines DAF-12 receptor ligand-binding domain. AID 687014. activation, % at 6.8 µM. 370,000 compounds, 1.8% hits. HEK293 GAL4-hgDAF12 UAS-luciferase reporter, agonist luminescence; normalized to butyrate control;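 active = activation above a cutoff set at the mean of all screened compounds plus 3 SD, cut at about 10% in these data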;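 also: 0% = DMSO wells and 100% = sodium butyrate wells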
ssDAF12 agonist: activates DAF-12 receptor from parasite S. stercoralis; activation, % at 6.8 µM; AID 652126; HEK293 ssDAF-12/GRIP1 lit1-tk-luc reporter, luminescence; % of 3 µM dafachronic acid response; 370,000 compounds, 1% hits;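 active = activation above the mean over all tested compounds plus 3 SD, cut at about 0.9% in these data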;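 also: 0% = DMSO-only wells and 100% = 3 µM delta7-dafachronic acid wells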
DAX1 inh-2: inhibitors of DAX1 repression of SF-1 activated StAR promoter; AID 652010; inhibition, % at 6.8 µM; 370,000 compounds, 1.1% hits; HEK293T StAR-luciferase reporter, SF-1/DAX-1 repression relief;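 active = inhibition above the mean over all tested compounds plus 3 SD, cut at about 3.6% in these data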;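 also: 0% = DAX-1 cells with DMSO and 100% = cells lacking DAX-1 with DMSO; higher inhibition means more luminescence from relief of DAX-1 repression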
* = called active by the depositor.

CCSc1nnc(NC(=O)C2CCCCC2)s1 was read as DAX1 inh-1 4.7*, hcDAF12 agonist 1, FXN GAA850 act 2, hgDAF12 agonist 5, ssDAF12 agonist 0 and DAX1 inh-2 1.
Screening CCC[C@H]1CN(c2ccccc2)C(=O)[C@@H]1CC(=O)Nc1ccc(Br)cc1 returned DAX1 inh-1 7.8*, hcDAF12 agonist 1, FXN GAA850 act 0, hgDAF12 agonist 4, ssDAF12 agonist 0 and DAX1 inh-2 1.
`CC(=O)Nc1ccc(S(=O)(=O)N2CCN(c3ncccn3)CC2)cc1` gave DAX1 inh-1 6.0*, hcDAF12 agonist 0, FXN GAA850 act 2, hgDAF12 agonist 1, ssDAF12 agonist -2 and DAX1 inh-2 -1.
`CC(=O)O[C@H]1[C@H](OC(C)=O)C[C@]2(OC(C)=O)C[C@H]1OC2=O` gave hcDAF12 agonist -2, hgDAF12 agonist 2 and ssDAF12 agonist -1.
Screening CCCCNC(=O)C1(C(C)=O)CC(C(=O)OCC)=NO1 (stereo unspecified) returned hcDAF12 agonist -1, hgDAF12 agonist 2, ssDAF12 agonist -1 and DAX1 inh-2 0.
For COc1cc(/C=N/NC(=O)Nc2ccccc2)ccc1OC(C)=O the results were DAX1 inh-1 1, hcDAF12 agonist 3, FXN GAA850 act 2, hgDAF12 agonist 12*, ssDAF12 agonist 0 and DAX1 inh-2 1.
Cc1cc(C(=O)C(=O)O)c(C)n1-c1ccc(Cl)c(Cl)c1 was read as DAX1 inh-1 0, hcDAF12 agonist 0, FXN GAA850 act 0, hgDAF12 agonist -2, ssDAF12 agonist 1.0* and DAX1 inh-2 0.
`COc1cccc(-c2nnc3sc(-c4ccco4)nn23)c1` gave DAX1 inh-1 4.2*, hcDAF12 agonist -1, FXN GAA850 act 3, hgDAF12 agonist 2, ssDAF12 agonist -1 and DAX1 inh-2 1.
`c1cc(-c2cc3cc4c(cc3cn2)OCO4)cs1` gave DAX1 inh-1 1, hcDAF12 agonist 5.8*, FXN GAA850 act 4, hgDAF12 agonist 7, ssDAF12 agonist 1.2* and DAX1 inh-2 2.
Screening COc1cc(OC)cc(OC(=O)C2CCN(C3=NS(=O)(=O)c4ccccc43)CC2)c1 returned DAX1 inh-1 1, hcDAF12 agonist -1, FXN GAA850 act -1, hgDAF12 agonist -1, ssDAF12 agonist -1 and DAX1 inh-2 0.
Screening COc1ccc(NC(=O)CNC(=O)CC23CC4CC(CC(C4)C2)C3)c(OC)c1 returned DAX1 inh-1 -1, hcDAF12 agonist -1, FXN GAA850 act 2, hgDAF12 agonist 2, ssDAF12 agonist 0 and DAX1 inh-2 1.
Screening O=C(NC(=S)N1CCCCC1CO)c1cccs1 (stereo unspecified) returned DAX1 inh-1 6.5*, hcDAF12 agonist 3, FXN GAA850 act 2, hgDAF12 agonist 1, ssDAF12 agonist 0 and DAX1 inh-2 2.
For O=C(O)C(c1ccccc1)C1CCCCC1O (stereo unspecified) the results were DAX1 inh-1 0, hcDAF12 agonist -1, FXN GAA850 act 0, hgDAF12 agonist -1, ssDAF12 agonist -1 and DAX1 inh-2 -1.
Screening Cc1ccc2nc(CN(C)C(=O)[C@H](CCc3ccccc3)NC(=O)[C@H]3O[C@@H](n4cnc5c(N)ncnc54)[C@H](O)[C@@H]3O)[nH]c2c1 returned hcDAF12 agonist 0, hgDAF12 agonist 0, ssDAF12 agonist -1 and DAX1 inh-2 1.
C[C@@H]1[C@@H](O)C[C@@]2(C[C@H](O)c3cc(Cl)cc(Cl)c3O2)O[C@H]1c1ccccc1Cl was read as hcDAF12 agonist -1, hgDAF12 agonist 1, ssDAF12 agonist -1 and DAX1 inh-2 0.
CC1=NC(=O)C(N=Nc2ccccc2)N1c1ccccc1 (stereo unspecified) was read as DAX1 inh-1 4.6*, hcDAF12 agonist 5, FXN GAA850 act 6, hgDAF12 agonist 4, ssDAF12 agonist 1 and DAX1 inh-2 1.
CCN(CC)S(=O)(=O)c1ccc2c(c1)N(CC(=O)N1CCCC1)C(=O)CO2 was read as DAX1 inh-1 1, hcDAF12 agonist 0, FXN GAA850 act 2, hgDAF12 agonist -1, ssDAF12 agonist -1 and DAX1 inh-2 0.
Screening Cn1c(SCc2ccccc2Cl)nc2c1c(=O)[nH]c(=O)n2C returned DAX1 inh-1 -2, hcDAF12 agonist -1, FXN GAA850 act 2, hgDAF12 agonist 2, ssDAF12 agonist 1.5* and DAX1 inh-2 0.
For CC(C)c1ccc(CN(C(=O)c2cc3ccccc3oc2=O)C2CCS(=O)(=O)C2)cc1 (stereo unspecified) the results were DAX1 inh-1 0, hcDAF12 agonist 0, FXN GAA850 act 1, hgDAF12 agonist 1, ssDAF12 agonist -1 and DAX1 inh-2 0.
For CCCCn1c(N)c(N(CC)C(=O)c2ccccc2F)c(=O)[nH]c1=O the results were DAX1 inh-1 1, hcDAF12 agonist -2, FXN GAA850 act 2, hgDAF12 agonist 3, ssDAF12 agonist 0 and DAX1 inh-2 0.
OC(c1cccs1)(c1cccs1)C1C[N+]2(CF)CCC1CC2 (stereo unspecified) was read as DAX1 inh-1 1, hcDAF12 agonist 5.8*, FXN GAA850 act 1, hgDAF12 agonist 0, ssDAF12 agonist -1 and DAX1 inh-2 0.
For CC1(C)CC2CC(C)(CN2C(=O)c2ccc([N+](=O)[O-])cc2[N+](=O)[O-])C1 (stereo unspecified) the results were DAX1 inh-1 6.7*, hcDAF12 agonist -1, FXN GAA850 act 0, hgDAF12 agonist 0, ssDAF12 agonist -1 and DAX1 inh-2 0.
For CCOC(=O)c1c(C)[nH]c(C(=O)CC(=O)OC)c1C the results were DAX1 inh-1 -1, hcDAF12 agonist -2, FXN GAA850 act 0, hgDAF12 agonist -2, ssDAF12 agonist -1 and DAX1 inh-2 0.
N#Cc1cc2cc(Cl)ccc2[nH]c1=O was read as hcDAF12 agonist -1, hgDAF12 agonist 1, ssDAF12 agonist -1 and DAX1 inh-2 4.1*.
Screening CC(=O)N1CC(C)Oc2ccc(S(=O)(=O)Nc3ccc(Cl)cn3)cc21 (stereo unspecified) returned DAX1 inh-1 0, hcDAF12 agonist 1, FXN GAA850 act 0, hgDAF12 agonist 2, ssDAF12 agonist -1 and DAX1 inh-2 2.
For COC(=O)/C=C1\SC(N)=NC1=O the results were DAX1 inh-1 2, hcDAF12 agonist -2, FXN GAA850 act 0, hgDAF12 agonist 0, ssDAF12 agonist 0 and DAX1 inh-2 1.
For O=C(N/N=C/c1cccnc1)c1cc(Br)ccc1O the results were DAX1 inh-1 0, hcDAF12 agonist 2, FXN GAA850 act 3, hgDAF12 agonist 12*, ssDAF12 agonist -1 and DAX1 inh-2 1.

From PubChem
